RAD54 branch – inhibitors of human RAD54 branch migration, primary screen, biochemical, fluorescence, single point | AID 602329, 2012 | 360,000 compounds, 0.14% hits | inhibition, % at 10.4 µM | RAD54 Holliday junction branch migration, FAM/BHQ fluorescence;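 active means mean normalized replicate activity at least 40 and at least half of replicates scoring 40 or more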;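 further: 0% = median of neutral control wells and 100% = median of positive control wells; inhibitors cause a drop in the FAM fluorescence signal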
CASP6 VEID inh – human caspase-6 inhibitors, primary screen, biochemical, VEID-R110 fluorescence, single point, set 2 | purified caspase-6, Z-VEID-R110 cleavage fluorescence | inhibition, % at 12.5 µM | 350,000 compounds, 0.53% hits | AID 686996, 2013;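 active means mean inhibition across replicates at least about 35%, with every replicate also reaching that limit, limit read from the data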;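 further: 0% = median of neutral control wells and 100% = no fluorescence left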
Target sequence (P55212 24-179 limits assumed): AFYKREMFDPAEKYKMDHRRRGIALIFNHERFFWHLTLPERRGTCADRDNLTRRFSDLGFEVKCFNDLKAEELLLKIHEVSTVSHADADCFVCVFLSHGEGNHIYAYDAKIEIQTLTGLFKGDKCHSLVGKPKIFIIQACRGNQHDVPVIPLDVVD
Target sequence (P55212 194-293 limits assumed): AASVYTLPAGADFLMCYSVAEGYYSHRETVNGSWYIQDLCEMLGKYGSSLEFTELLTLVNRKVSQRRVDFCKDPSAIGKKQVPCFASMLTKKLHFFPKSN
RAD52 anneal inh – RAD52 DNA annealing inhibitors, primary screen, biochemical, FRET, single point, set 2 | DNA repair protein RAD52 homolog (Homo sapiens), P43351 | recombinant RAD52 DNA annealing, FRET fluorescence | inhibition, % at 18.7 µM | 360,000 compounds, 0.46% hits | AID 651710, 2012;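 active means every replicate showing at least 50% inhibition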
NSD2 inh – NSD2 histone methyltransferase inhibitors, primary screen, biochemical, AlphaScreen, single concentration, set 2. Histone-lysine N-methyltransferase NSD2 (Homo sapiens), O96028. NSD2 peptide methylation, 120 min. inhibition, % at 12.5 µM. 310,000 compounds, 0.54% hits; in the data active means inhibition above about 50%
Glyco luc inh – increase of ERlucT glycosylation luciferase signal, primary screen, N-linked glycosylation inhibitor project, D54 ERlucT cells, luminescence, set 2. D54 ERlucT glycosylation luciferase reporter, 24 h; percent of 100 nM tunicamycin response. reporter increase, % at 12.5 µM. 360,000 compounds, 0.23% hits;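 active means mean luciferase reporter signal, scaled so untreated is 0 and the glycosylation-blocking control 100, at or above a set limit in every replicate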;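 further: luciferase carries N-glycosylation sites so blocking glycosylation raises the light; 0% = median of neutral control wells and 100% = median of 100 nM tunicamycin wells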
An asterisk follows results filed as active; i = inactive; . = not tested or not shown; ! = not confirmed by another sample. The list is not random: actives were taken first. Their share in the collection is about 1.2%.

SMILES	RAD54 branch	CASP6 VEID inh	RAD52 anneal inh	NSD2 inh	Glyco luc inh
C[C@@H]1CN([C@@H](C)CO)C(=O)Cc2cc(NC(=O)CCCN(C)C)ccc2O[C@H]1CN(C)Cc1ccc(C(=O)Nc2ccccc2N)cc1	.	-1	83*	.	.
COc1ccc2c3c(n(C)c2c1)[C@H](CO)N(S(=O)(=O)c1ccccc1)CC31CCN(C)CC1	.	-1	0	.	.
CC(C)CC#Cc1ccc2c(c1)O[C@H](CN(C)C(=O)c1ccccn1)[C@H](C)CN([C@@H](C)CO)S2(=O)=O	-11	-1	-5	.	.
CC(C)NC(=O)N(C)C[C@@H]1OCCCC[C@@H](C)Oc2ccc(NS(=O)(=O)c3ccc(F)cc3)cc2C(=O)N([C@H](C)CO)C[C@H]1C	-2	0	-19	.	.
CCC(=O)N(C)C[C@H]1Oc2cc(/C=C/c3ccccc3)ccc2S(=O)(=O)N([C@@H](C)CO)C[C@@H]1C	-5	5	-7	.	.
O=C(Nc1cc([N+](=O)[O-])ccc1O)c1ccc2c(c1)C(=O)N(Cc1ccco1)C2=O	-7	42*	0	8	-2
Nc1nc(SCC(=O)NC2CCCCC2)n[nH]1	0	95*	-5	-2	1
O=C(O)CSc1cc(NS(=O)(=O)c2cccc([N+](=O)[O-])c2)c2ccccc2c1O	1	68*	-13	.	8
COCCN1CCn2c(nc3cc(NC(C)=O)ccc32)C1	-4	0	-10	-1	0
Cc1ccc(S(=O)(=O)N2CC[C@@H]3[C@H]2c2cc(-c4cccc(C#N)c4)ccc2N(C)[C@H]3CO)cc1	3	-1	-4	.	.
C#CCOCCOCCOCCNc1nc(N2CCN(C(=O)CCCCCCCCCCNC(=O)Cn3cc(CCCCCN)nn3)CC2)nc(N2CCN(C(=O)CCCCCCCCCCNC(=O)[C@@H](CCSC)n3cc(CCO)nn3)CC2)n1	0	-241	52*	.	6
Cc1ccccc1NS(=O)(=O)c1ccc2c3c(cccc13)C(=O)N2C	4	5	3	-5	42*
CC(C)NC(=O)Nc1ccc2c(c1)C(=O)N([C@@H](C)CO)C[C@@H](C)[C@H](CN(C)C(=O)Cc1ccccc1)OCCCC[C@@H](C)O2	3	3	3	.	.
Cc1ccccc1S(=O)(=O)N1C[C@H](O)COC[C@@H]2O[C@@H](CC(=O)NCCc3ccccc3)CC[C@H]21	-16	-54	58*	.	.
CCN1C(=O)/C(=C\c2ccc(-c3cccc(C(=O)OC)c3)o2)SC1=Nc1ccc(C(=O)O)cc1	.	-3	-21	-3	.
C[C@H]1CN([C@@H](C)CO)C(=O)c2cc(NC(=O)Nc3ccc(C(F)(F)F)cc3)ccc2O[C@H]1CN(C)Cc1ccncc1	3	-1	6	.	.
Oc1ccc2ccccc2c1C=NC12CN3CCN(CN(C3)C1)C2	-5	.	.	113*	6
Cc1cccc(N2CCN(C(=O)CCS(=O)(=O)c3ccc(Br)cc3)CC2C)c1 (stereo not given)	0	67*	-9	1	-1
C=CC1=C(C(=O)O)N2C(=O)C(NC(=O)Cc3ccccc3)C2SC1 (stereo not given)	-7	96*	-60	2	0
O=C(Nc1cccc2c(=O)[nH][nH]c(=O)c12)c1ccc([N+](=O)[O-])cc1	7	42*	-15	4	3
COc1ccc2c3c(n(C)c2c1)[C@@H](CO)N(C(=O)C1CC1)CC31CCN(C)CC1	.	3	14	.	.
O=C(/C=C/c1ccco1)NC(=S)Nc1ccccc1O	.	51*	-47	24	0
COc1ccc(-c2ccc3c(c2)O[C@H](CN(C)Cc2ccccc2C(=O)O)[C@H](C)CN([C@H](C)CO)S3(=O)=O)cc1	3	4	-3	.	.
CCOc1ccc(/C=C2\SC(=S)NC2=O)cc1OC	-5	10	-180	3	3
CN(Cc1ccco1)C(=O)CSc1nn2c(=O)c(C(C)(C)C)nnc2s1	-12	43*	-22	19	3
SMILES	RAD54 branch	CASP6 VEID inh	RAD52 anneal inh	NSD2 inh	Glyco luc inh
CC(C)c1cn(CC[C@H]2CC[C@H](NC(=O)C3CCCC3)[C@H](CO)O2)nn1	-7	28	-12	.	.
CSc1nnc2c3cc(F)ccc3n(Cc3ccccc3)c2n1	-1	.	.	-2	-4
Cc1ccc(NC(=O)N2C3CCCC2CC(NC(=O)C(C)(C)C)C3)cc1 (stereo not given)	-4	1	1	-3	2
COc1ccc(CN(C)C[C@H]2Oc3ccc(NC(=O)Nc4ccc(F)cc4)cc3C(=O)N([C@@H](C)CO)C[C@@H]2C)cc1	5	-1	3	.	.
CC(=O)c1cccc(Nc2cc(C)nc3ccccc23)c1	21	0	9	-1	0
Cc1cccn2c(=O)c3cc(C(=O)NCCN4CCOCC4)c(=N)n(Cc4ccc(F)cc4)c3nc12	38	-1	44	-4	-20
COc1ccc(-c2cc(-c3ccc(O)cc3)nc(N)c2C#N)cc1OC	1	4	-36	-12	27*
Fc1cccc(CN2C[C@@H]3N[C@H](C2)C3c2ccc(-c3ccccc3)cc2)c1 (stereo not given in full)	.	1	84*!	.	.
COc1ccccc1N(CC(=O)NCCSCc1ccccc1Cl)S(C)(=O)=O	-4	39*	-12	2	-2
CC1=C(C)C(=O)N(c2ccccn2)C1=O	3	.	.	-1	4
C/C=C/c1ccc([C@H]2[C@H](CO)N(C(C)=O)C23CN(C(=O)c2ccncc2)C3)cc1	.	2	-23	.	.
O=C(NCc1ccccc1Br)c1cccc2c1C(=O)c1ccc(-c3ccc(OC(F)(F)F)cc3)cc1S2(=O)=O	11	.	.	.	156*
Nc1cccc2cc(S(=O)(=O)O)ccc12	-12	64*	-82	129*	1
COc1ccccc1-c1ccc(/C=C2/C=C(C)OC2=O)o1	.	.	.	1	2
Oc1ccc(/C=N/Nc2ccnc3cc(Cl)ccc23)cc1O	.	47*	13	3	-5
O=Nc1c(O)ccc2cc(S(=O)(=O)O)ccc12	1	.	.	44	-1
C[C@@H](NC(=O)C[C@H]1C[C@H]2c3cc(NS(C)(=O)=O)ccc3O[C@H]2[C@H](CO)O1)c1ccccc1	-3	0	5	.	.
C[C@H]1CN([C@@H](C)CO)C(=O)Cc2cc(NC(=O)Nc3ccc4c(c3)OCO4)ccc2O[C@@H]1CN(C)S(C)(=O)=O	.	0	-14	.	.
COCC(=O)N(C)C[C@H]1Oc2ncc(C#Cc3ccc(F)cc3)cc2C(=O)N([C@H](C)CO)C[C@@H]1C	.	-3	6	.	.
O=C(O)c1ccc(N=Nc2c(O)[nH]c3cc(Cl)ccc23)cc1	.	38*	i	4	-5
Cc1ccc(C(=O)N/N=C\c2ccc(OC(=O)c3cccc(F)c3)cc2)cn1	3	47*	-5	-2	3
